The values below come from PubChem BioAssay.

One assay addresses Albumin (Bos taurus) (UniProt P02769). As to the kind of experiment: bovine serum albumin binders on microarray, profiling panel, artefact control for SMM control protein annotation, biochemical, small-molecule microarray, Alexa647 label, 635/667 nm fluorescence (AID 1118).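 Also: score merges 667 nm emission intensity and signal-to-noise per printed compound spot.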 As to conditions: BSA-A647 binding, fluorescence 635 nm, higher = more signal.
Assay [1] is described as follows: small-molecule microarray binders of probe aXIP, primary screen, biochemical, NeuroSMM set, 635/667 nm fluorescence (AID 1119).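 Also: probe is the protein aXip251-270 applied at 1 µg/mL to compound-printed slides; binding of probe to printed compounds measured as 667 nm fluorescence plus signal to noise.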 As to conditions: higher = more signal, called active from +8 up or from −8 down.
Assay [2] can be described thus: small-molecule binders of probe aNOTCH3, primary screen, biochemical, small-molecule microarray, 635/667 nm fluorescence (AID 1120).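 Also: probe is a biotin-tagged antibody raised against NOTCH3 rather than NOTCH3 protein; score merges spot fluorescence near 667 nm with spot signal to noise.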 As to conditions: higher = more signal.
Assay [3] in a line: small-molecule binders of probe aNOTCH2, primary screen, biochemical, small-molecule microarray, 635/667 nm fluorescence (AID 1121).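 Also: score merges feature fluorescence read at 667 nm with its signal to noise.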 The settings on record: higher = more signal.
In assay [4] the target is Carbonic anhydrase 2 (Homo sapiens) (UniProt P00918). In words: CAII small-molecule binders, profiling panel, biochemical, small-molecule microarray, Alexa647-labelled CAII (AID 1122). The settings on record: CAII-A647 binding fluorescence, higher = more signal.
The nature of assay [5]: COS7 lysate on small-molecule microarray, probe aHis, 635 nm (AID 1123).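 Also: z-score combines 667nm fluorescence intensity with signal-to-noise per printed compound spot.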 The settings on record: COS7 cell lysate, fluorescence, higher = more signal.
The nature of assay [6]: compound binding in COS7 lysate, probe aLAP1, primary screen, cell lysate, small-molecule microarray (AID 1124).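 Also: lysate comes from COS7 cells expressing LAP1 and is applied at 0.3 µg/mL; score merges spot fluorescence near 667 nm with signal-to-noise over triplicate slides.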 The settings on record: probe aLAP1, fluorescence, higher = more signal.
The next assay concerns Sam68 (KHDRBS1). In words: Sam68 small-molecule binders, primary screen, biochemical, small-molecule microarray, 635 nm fluorescence (AID 1125).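 Also: score merges 667 nm channel intensity with signal to noise over triplicate slides.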 The settings on record: small-molecule microarray binding, higher = more signal.
Assay [7] has as its system Chordin-like protein 2 (CHRDL2). In words: CHRDL2 small-molecule binders, primary screen, biochemical, small-molecule microarray, 635 nm fluorescence (AID 1126).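 Also: printed compound slides probed with Chrdl2 protein at 4 µg/mL for 1 h at 4 C; score merges 667 nm emission intensity with signal to noise over three replicate slides.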 The settings on record: small-molecule microarray binding, fluorescence 635 nm; higher = more signal.
Assay [8] addresses Concanavalin-A (Canavalia ensiformis) (UniProt P02866). In words: ConA small-molecule binders, primary screen, artefact control for SMM control protein annotation, biochemical, small-molecule microarray, Alexa647 label, 635 nm (AID 1127).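 Also: z combines 667 nm emission intensity with signal-to-noise across three replicate slides.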 As to conditions: ConA-A647 binding fluorescence, higher = more signal.

Calls of active or inactive are those of the source.

Sequence of Concanavalin-A (Canavalia ensiformis) (P02866 whole entry, looked up): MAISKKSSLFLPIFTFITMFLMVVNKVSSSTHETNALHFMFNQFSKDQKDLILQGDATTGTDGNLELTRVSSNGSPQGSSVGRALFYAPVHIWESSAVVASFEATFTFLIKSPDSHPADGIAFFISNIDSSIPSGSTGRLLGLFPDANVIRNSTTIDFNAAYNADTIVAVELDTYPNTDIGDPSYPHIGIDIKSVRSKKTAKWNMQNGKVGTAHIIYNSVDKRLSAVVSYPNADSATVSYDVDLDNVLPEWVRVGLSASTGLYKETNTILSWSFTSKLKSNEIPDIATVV
Sequence of Albumin (Bos taurus) (P02769 whole entry, looked up): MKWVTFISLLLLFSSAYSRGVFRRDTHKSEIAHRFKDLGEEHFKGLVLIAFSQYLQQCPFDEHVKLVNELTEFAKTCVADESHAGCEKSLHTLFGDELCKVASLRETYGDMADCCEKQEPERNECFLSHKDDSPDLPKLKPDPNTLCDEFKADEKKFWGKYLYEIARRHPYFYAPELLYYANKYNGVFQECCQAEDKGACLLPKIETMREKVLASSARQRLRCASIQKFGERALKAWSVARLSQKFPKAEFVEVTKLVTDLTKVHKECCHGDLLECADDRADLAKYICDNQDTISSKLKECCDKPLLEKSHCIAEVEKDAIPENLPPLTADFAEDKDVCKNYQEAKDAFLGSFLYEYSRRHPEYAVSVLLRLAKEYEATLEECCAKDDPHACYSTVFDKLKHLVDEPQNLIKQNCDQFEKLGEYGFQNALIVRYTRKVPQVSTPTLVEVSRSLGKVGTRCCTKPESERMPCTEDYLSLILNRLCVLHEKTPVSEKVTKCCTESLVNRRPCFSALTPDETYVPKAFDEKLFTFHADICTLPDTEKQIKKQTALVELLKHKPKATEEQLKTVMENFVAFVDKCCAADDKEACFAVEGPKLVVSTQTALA

Consider `CN(C)CCCCNC(=O)[C@H]1C[C@H]2C(=O)N3CCC[C@H]3C(=O)N2[C@H]1c1ccc(O)cc1`, for which the composite z-score is -0.813 in the assay with Albumin (Bos taurus); -0.738 in [2]; -0.5 in assay [3]; 0.666 in [4]; 1.44 in assay [5]; -0.642 in assay [6]. Also, the composite z-score in the assay with Sam68 (KHDRBS1) was -1.11; in [7], 0.0994; in assay [8] it was -0.397. Further, the composite Z-score in [1] is 0.11 (inactive).

On to `O=C1O[C@@H](c2ccccc2)[C@@H](c2ccccc2)N2[C@@H](c3ccc(O)cc3)[C@]3(C(=O)Nc4ccc(C#CCCO)cc43)[C@@H](C(=O)Nc3nc4ccccc4s3)[C@H]12`, for which the composite z-score with Albumin (Bos taurus) was 0.827; in assay [2] it was -0.0265; in assay [3] it was -0.115; in assay [4] it was 0.507; in [5], 0.999; in [6], 0.887. In addition, the composite z-score with Sam68 (KHDRBS1) was 1.29; in [7], -0.0623; in [8], 0.616. In addition, in assay [1], the composite Z-score was -0.0011 (inactive).

On to `Cc1c(NC(=O)/C(C#N)=C/C=C/c2ccc(N(C)C)cc2)c(=O)n(-c2ccccc2)n1C`, for which the composite z-score is 0.376 in the assay with Albumin (Bos taurus); 0.308 in assay [2]; 0.292 in assay [3]; 0.456 in assay [4]; 2.54 in assay [5]; -0.154 in assay [6]. For the same molecule, the composite z-score with Sam68 (KHDRBS1) was found to be 1.22; in assay [7] it was 0.568; in assay [8], 1.1. For the same molecule, the composite Z-score in assay [1] is 1.02 (inactive).

As for `C[C@@H]1ON(c2ccc(C(=O)OC(C)(C)C)cc2)[C@H](c2ccc(Br)cc2)[C@H]1C(=O)N1C(=O)OC[C@H]1Cc1ccccc1`, the composite z-score with Albumin (Bos taurus) is 0.778; in assay [2], 0.0773; in assay [3], -0.0984; in assay [4] it was 0.235; in assay [5] it was 1.86; in assay [6], 0.0865. For the same molecule, the composite z-score in the assay with Sam68 (KHDRBS1) is 1.28; in assay [7], 0.491; in assay [8] it was 1.08. Also, the composite Z-score in [1] is -0.359 (inactive).

Take `COCCOC(=O)N1C(=O)[C@@]2(c3cc(C#Cc4ccc(OC)cc4)ccc31)[C@H](C(=O)N1CCN(c3ncccn3)CC1)[C@H]1C(=O)O[C@H](c3ccccc3)[C@H](c3ccccc3)N1[C@@H]2c1ccccc1OCCO`: the composite z-score in the assay with Albumin (Bos taurus) is -0.108; in [2], -0.122; in assay [3], -0.114; in [4], 0.331; in [5], 1.3; in assay [6], 0.107. In addition, the composite z-score in the assay on Sam68 (KHDRBS1) was 0.717; in [7] it was -0.0849; in [8], 0.819. For the same molecule, the composite Z-score in assay [1] was 0.131 (inactive).

For the molecule `CCOC(=O)C[C@H]1[C@H](OC(=O)c2ccc(C(=O)c3ccccc3)cc2)[C@@H](NC(=O)c2ccc3ccccc3c2)c2cc(OCCCO)ccc2N1C(=O)c1ccccc1`, the composite z-score in the assay with Albumin (Bos taurus) was found to be 0.362; in [2], 0.0893; in assay [3], 0.127; in [4], 0.197; in assay [5] it was 1.26; in assay [6], 0.8. In addition, the composite z-score was 1.32 in the assay with Sam68 (KHDRBS1), -0.257 in assay [7] and 1.04 in assay [8]. Moreover, in assay [1], the composite Z-score is 0.224 (inactive).

For the molecule `COc1ccc([Si](C)(C)[C@H]2[C@H](CCO)O[C@@]3(C(=O)N(Cc4cccc(N5CCCCC5=O)c4)c4ccccc43)[C@@H]2C)cc1`, the composite z-score with Albumin (Bos taurus) was 0.378; in assay [2] it was -0.0984; in [3], -0.148; in assay [4] it was 0.394; in assay [5], 1.31; in [6] it was 0.264. Further, the composite z-score in the assay with Sam68 (KHDRBS1) was 1.15; in [7], 0.769; in assay [8], 1.1. Also, the composite Z-score in [1] is 0.299 (inactive).

`CN1C(=O)C2C(C1=O)C1C=C(c3ccc(CO)cc3)C2C(c2cccs2)N1Cc1cccc(OC(F)(F)F)c1` (stereo not given): the composite z-score with Albumin (Bos taurus) is 0.866; in [2], 0.0824; in assay [3], -0.152; in assay [4], 0.47; in assay [5] it was 1.98; in assay [6] it was 0.37. In addition, the composite z-score in the assay with Sam68 (KHDRBS1) turned out to be 1.28; in assay [7], 0.0434; in assay [8], 1.08. Also, the composite Z-score in assay [1] was -0.228 (inactive).

Turning to `COC(=O)[C@@]1(Cc2ccc(F)cc2)[C@H]2c3cc(C(=O)N4CCCC4)n(CCc4c[nH]c5ccc(OC)cc45)c3C[C@H]2CN1C(=O)c1ccccc1`, the composite z-score with Albumin (Bos taurus) was 0.871; in [2], 1.43; in assay [3] it was 0.849; in [4], 0.313; in assay [5] it was 2.33; in [6] it was -0.143. Also, the composite z-score was 0.929 with Sam68 (KHDRBS1), -0.0865 in [7] and 1.09 in [8]. Also, the composite Z-score in assay [1] is 0.298 (inactive).

Take `COC1(C)CN(Cc2ccccc2Br)[C@H](/C=C/c2ccccc2)[C@H](Cc2ccccc2)O1` (stereo not given in full): the composite z-score was -0.403 in the assay with Albumin (Bos taurus); -0.236 in [2]; -0.198 in assay [3]; 0.0397 in [4]; 0.203 in assay [5]; -0.195 in assay [6]. The composite z-score in the assay on Sam68 (KHDRBS1) is -0.435; in assay [7], -0.77; in assay [8], -0.0737. Further, the composite Z-score in [1] was 0.0873 (inactive).

Regarding `COCC(=C=CC[C@H](O)c1cccc(OCCO)c1)C[C@H](O)c1ccccn1`, the composite z-score with Albumin (Bos taurus) is 0.0722; in [2], -0.004; in assay [3], -0.145; in assay [4], 0.778; in assay [5], 3.79; in assay [6], 0.369. In addition, the composite z-score is 0.52 with Sam68 (KHDRBS1), -0.0575 in assay [7] and 0.102 in assay [8]. Further, in [1], the composite Z-score is -0.0402 (inactive).

Turning to `C=CC[C@H](OC(=O)Nc1ccc(OC)cc1)c1ccc(O)c2ccccc12`, the composite z-score is -0.343 with Albumin (Bos taurus); 0.0539 in assay [2]; -0.124 in assay [3]; 0.289 in assay [4]; 0.865 in assay [5]; -0.0938 in [6]. Besides, the composite z-score stood at 1.3 in the assay on Sam68 (KHDRBS1), 1.18 in assay [7] and 1.09 in [8]. Besides, the composite Z-score in assay [1] is -0.192 (inactive).

As for `C=CC[C@@]12N=C(c3ccc(OCCCO)cc3)O[C@@H]1c1ccccc1N(CCS(=O)(=O)c1ccccc1)C2=O`, the composite z-score in the assay with Albumin (Bos taurus) is 0.873; in [2] it was 0.0692; in assay [3] it was -0.16; in assay [4], 0.724; in assay [5], 1.78; in assay [6], 0.551. In addition, the values for the composite z-score (with Sam68 (KHDRBS1); in [7]; in [8]) were 1.31, 0.992 and 1.17, respectively. Moreover, the composite Z-score in assay [1] was -0.32 (inactive).

Turning to `CO[C@H]1O[C@H](CO)[C@@H](OC(=O)Nc2ccc(C(F)(F)F)cc2)[C@H](OC(=O)Nc2ccc3c(c2)OCO3)[C@H]1OC(=O)Nc1ccc2c(c1)OCO2`, the composite z-score in the assay with Albumin (Bos taurus) was 0.72; in [2], 0.169; in assay [3], 0.0062; in [4], 0.767; in [5], 2.67; in assay [6], 0.59. Moreover, the composite z-score in the assay on Sam68 (KHDRBS1) is 1.3; in assay [7], -0.146; in [8], 1.14. For the same molecule, the composite Z-score in assay [1] is 1.42 (inactive).
